Experimental data: PubChem BioAssay AID1159580 (chemical genetic matrix, 2015)
In all, about 5,500 compounds went through this assay and about 2,000 (36%) were called active. Inconclusive results (about 18%) are left out. Rule as the data show it: active = normalized growth mostly below about 0.91 (no sharp cut-off); inconclusive = no clear call, values can overlap the other calls; inactive = mostly above about 0.92. This is one part of the list.

Experiment: chemical genetic growth profiling, strain panel (AID 1159580);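 also: tested at 20 µM; growth read once vehicle control cultures reached saturation at 30 °C; 1 = growth at the plate median or of vehicle wells; lower values mean less growth of the strain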
Details: S. cerevisiae deletion strains, growth OD

Measured: normalized growth

CC(=O)CC(=O)CCC(=O)O
inactive: locus YAL021C, strain ccr4, stronger effect = lower value 0.991 | locus YAL026C, strain drs2, stronger effect = lower value 1.05 | locus YAL030W, strain snc1, stronger effect = lower value 1.02 | locus YBL061C, strain skt5, stronger effect = lower value 1.03 | locus YBR009C, strain hhf1, stronger effect = lower value 1.03 | locus YBR023C, strain chs3, stronger effect = lower value 1.03 | locus YBR171W, strain sec66, stronger effect = lower value 1.04 | locus YBR231C, strain swc5, stronger effect = lower value 1.03 | locus YBR279W, strain paf1, stronger effect = lower value 1.02 | locus YCL011C, strain gbp2, stronger effect = lower value 1.02 | locus YCL016C, strain dcc1, stronger effect = lower value 1.02 | locus YCL061C, strain MRC1, stronger effect = lower value 1.02 | locus YCL069W, strain vba3, stronger effect = lower value 1.02 | locus YCR088W, strain abp1, stronger effect = lower value 1.02 | locus YDL005C, strain med2, stronger effect = lower value 1.03 | locus YDL040C, strain nat1, stronger effect = lower value 1.02 | locus YDR001C, strain nth1, stronger effect = lower value 1.01 | locus YDR069C, strain doa4, stronger effect = lower value 1.03 | locus YDR137W, strain rgp1, stronger effect = lower value 1.01 | locus YDR159W, strain sac3, stronger effect = lower value 1 | locus YDR195W, strain ref2 0.989 | locus YDR297W, strain sur2, stronger effect = lower value 1.01 | locus YDR334W, strain swr1, stronger effect = lower value 1.03 | locus YDR335W, strain msn5, stronger effect = lower value 1.02 | locus YDR392W, strain spt3, stronger effect = lower value 0.95 | locus YEL003W, strain gim4, stronger effect = lower value 1.02 | locus YEL037C, strain rad23, stronger effect = lower value 1.02 | locus YEL061C, strain CIN8 (second series), stronger effect = lower value 1.02 | locus YER015W, strain faa2, stronger effect = lower value 1.02 | locus YER016W, strain bim1, stronger effect = lower value 1.04 | locus YER111C, strain swi4, stronger effect = lower value 1.03 | locus YER155C, strain BEM2 (second series), stronger effect = lower value 1.05 | locus YFR010W, strain ubp6, stronger effect = lower value 1.03 | locus YGL167C, strain pmr1, stronger effect = lower value 1.02 | locus YGL173C, strain kem1, stronger effect = lower value 1.03 | locus YGL227W, strain vid30, stronger effect = lower value 1.01 | locus YGL240W, strain doc1, stronger effect = lower value 1.04 | locus YGL253W, strain hxk2, stronger effect = lower value 1.05 | locus YHR013C, strain ard1, stronger effect = lower value 1.04 | locus YHR027C, strain rpn1, stronger effect = lower value 1.03 | locus YHR030C, strain SLT2, stronger effect = lower value 0.982 | locus YHR079C, strain IRE1, stronger effect = lower value 0.996 | locus YHR142W, strain chs7, stronger effect = lower value 1.02 | locus YJL092W, strain hpr5, stronger effect = lower value 1.02 | locus YJL095W, strain BCK1 (second series), stronger effect = lower value 1.02 | locus YJL095W, strain BCK1, stronger effect = lower value 0.983 | locus YJL115W, strain asf1, stronger effect = lower value 1.03 | locus YJL129C, strain trk1, stronger effect = lower value 1.01 | locus YJL154C, strain vps35, stronger effect = lower value 1.01 | locus YJL164C, strain tpk1, stronger effect = lower value 1.01 | locus YJL166W, strain qcr8, stronger effect = lower value 1.02 | locus YJL187C, strain SWE1, stronger effect = lower value 1.02 | locus YJR066W, strain TOR1, stronger effect = lower value 0.962 | locus YKL160W, strain elf1, stronger effect = lower value 1 | locus YKR026C, strain gcn3, stronger effect = lower value 1.03 | locus YKR091W, strain srl3, stronger effect = lower value 1.02 | locus YLL001W, strain dnm1, stronger effect = lower value 1.01 | locus YLL026W, stronger effect = lower value 1.02 | locus YLL041C, strain sdh2, stronger effect = lower value 1.02 | locus YLR027C, strain aat2, stronger effect = lower value 1.03 | locus YLR113W, strain HOG1, stronger effect = lower value 1.04 | locus YLR221C, strain rsa3, stronger effect = lower value 1.01 | locus YLR258W, strain gsy2, stronger effect = lower value 1.04 | locus YLR262C, strain YPT6 (second series), stronger effect = lower value 1.02 | locus YLR320W, strain mms22, stronger effect = lower value 1.03 | locus YLR342W, strain FKS1, stronger effect = lower value 1.03 | locus YLR357W, strain rsc2, stronger effect = lower value 0.968 | locus YLR370C, strain arc18, stronger effect = lower value 1.03 | locus YLR384C, strain iki3, stronger effect = lower value 1.03 | locus YML120C, strain ndi1, stronger effect = lower value 1 | locus YMR058W, strain fet3, stronger effect = lower value 1.02 | locus YMR125W, strain sto1, stronger effect = lower value 1.02 | locus YMR129W, stronger effect = lower value 1.02 | locus YMR205C, strain PFK2, stronger effect = lower value 1.02 | locus YMR231W, strain pep5, stronger effect = lower value 1.02 | locus YNL071W, strain lat1, stronger effect = lower value 1.03 | locus YNL183C, strain NPR1, stronger effect = lower value 0.91 | locus YNL209W, strain ssb2, stronger effect = lower value 1.02 | locus YNL248C, strain rpa49, stronger effect = lower value 0.989 | locus YNL322C, strain KRE1 (second series), stronger effect = lower value 1.02 | locus YNR049C, strain mso1, stronger effect = lower value 1.02 | locus YOR001W, strain rrp6, stronger effect = lower value 1.01 | locus YOR070C, strain gyp1, stronger effect = lower value 1.02 | locus YOR080W, strain dia2, stronger effect = lower value 1.01 | locus YOR083W, strain WHI5, stronger effect = lower value 1 | locus YOR106W, strain vam3, stronger effect = lower value 1.03 | locus YOR231W, strain MKK1, stronger effect = lower value 0.992 | locus YOR265W, strain rbl2, stronger effect = lower value 1.02 | locus YOR270C, strain vph1, stronger effect = lower value 1.11 | locus YOR290C, strain snf2, stronger effect = lower value 1.01 | locus YPL051W, strain arl3, stronger effect = lower value 1.01 | locus YPL078C, strain atp4, stronger effect = lower value 1.01 | locus YPL106C, strain sse1, stronger effect = lower value 1.02 | locus YPL240C, strain hsp82, stronger effect = lower value 1.03 | locus YPL256C, strain CLN2, stronger effect = lower value 0.99
